These results are taken from PubChem BioAssay.

The structures appear in SMILES notation. The source made the active and inactive calls. Unless noted, no rule for the calls is given here.

Assay [1] can be described thus: HepG2 liver cancer cell viability effects, profiling panel, resazurin fluorescence, 24 h, PK04 Diversity Set (AID 1172). The settings on record: higher = more signal.
A short description of assay [2]: basal S. cerevisiae growth modulation, no modifier, primary screen, OD600, strain BY4716, 24 h, basal condition (AID 1173). Conditions: OD600, 24 h, higher = more signal, called active from +8 up or from −8 down.
The nature of assay [3]: MM1S myeloma cell viability, profiling panel, resazurin fluorescence, basal, 24 h, PK04 Diversity Set (AID 1174).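 Also: MM1S multiple myeloma cell line.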 The settings on record: higher = more signal, called active from +8 up or from −8 down.
For assay [4], the target named is Dihydroorotate dehydrogenase (quinone), mitochondrial (Plasmodium falciparum (isolate 3D7)) (UniProt Q08210). The assay can be described thus: PfDHODH enzyme inhibitors, primary screen, biochemical, C-terminal His tag, absorbance 600 nm (AID 1175).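 Also: recombinant parasite enzyme with a five histidine tag at its C terminus.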 The settings on record: DCIP absorbance 600 nm, higher = more signal, called active from +8 up or from −8 down.
Dihydroorotate dehydrogenase (quinone), mitochondrial (Plasmodium falciparum (isolate 3D7)), sequence (Q08210 whole entry, looked up): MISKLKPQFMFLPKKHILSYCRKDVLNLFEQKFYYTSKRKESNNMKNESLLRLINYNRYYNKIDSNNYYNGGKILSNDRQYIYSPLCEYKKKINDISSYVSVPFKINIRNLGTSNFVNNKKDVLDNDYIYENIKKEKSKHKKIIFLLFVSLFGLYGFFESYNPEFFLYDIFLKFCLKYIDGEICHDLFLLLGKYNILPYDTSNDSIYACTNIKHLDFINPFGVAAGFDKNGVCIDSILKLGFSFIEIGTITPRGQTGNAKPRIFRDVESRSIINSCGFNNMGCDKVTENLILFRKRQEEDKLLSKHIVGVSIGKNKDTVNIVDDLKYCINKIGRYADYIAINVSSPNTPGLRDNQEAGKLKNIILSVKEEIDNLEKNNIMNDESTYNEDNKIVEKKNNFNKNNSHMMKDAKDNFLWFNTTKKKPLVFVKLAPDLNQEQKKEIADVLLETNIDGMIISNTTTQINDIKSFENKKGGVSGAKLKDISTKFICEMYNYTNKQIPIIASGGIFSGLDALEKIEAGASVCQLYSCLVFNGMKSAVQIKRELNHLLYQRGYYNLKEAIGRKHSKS
Assay [5] can be described thus: P. aeruginosa biofilm formation inhibitors, primary screen, strain PAO1, LB-PBS medium, absorbance 600 nm (AID 1176). The settings on record: P. aeruginosa PAO1 growth/biofilm, A600, 12 h; higher = more signal.
Assay [6] is described as follows: S. cerevisiae RM11-1a growth modifiers, primary screen, strain RM11-1a, OD600, basal, 24 h (AID 1177).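 Also: cultures grown under basal conditions with no added stressor.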 The settings on record: OD600, 24 h, higher = more signal, called active from +8 up or from −8 down.
The nature of assay [7]: E. coli acrAB mutant growth effects, primary screen, E. coli filamentation inducers, strain DRC39, OD650, 24 h (AID 1178).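 Also: growth measured as culture turbidity by optical density at 650 nm.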 The settings on record: higher = more signal, called active from +8 up or from −8 down.
Assay [8] is described as follows: E. coli acrAB mutant growth effects, primary screen, E. coli filamentation inducers, strain DRC39, OD650, 48 h (AID 1179).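 Also: screen aims at cell division blockers that make cells filament.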 Conditions: E. coli DRC39 delta-acrAB growth, higher = more signal, called active from +8 up or from −8 down.
Assay [9] in a line: RPMI8226 myeloma cell viability, profiling panel, resazurin fluorescence, basal, 24 h, PK04 Diversity Set (AID 1180).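 Also: RPMI8826 multiple myeloma cell line at 5000 cells per well.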 Conditions: higher = more signal. In general terms: Alamar Blue is a resazurin reagent that responds to reducing activity.
Assay [10] has as its target E3 ubiquitin-protein ligase XIAP (Homo sapiens) (UniProt P98170). The assay is described as follows: XIAP binders, primary screen, biophysical, small-molecule microarray, fluorescence 635 nm (AID 1181).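 Also: score merges 667 nm emission and signal to noise over triplicate slides.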 The settings on record: small-molecule microarray binding, higher = more signal.
The subject of assay [11] is XIP peptide (Xip251-270) binding. The assay is described as follows: small-molecule binders of XIP peptide, primary screen, biochemical, small-molecule microarray, fluorescence 635/667 nm, 0.1 µg/mL protein (AID 1182). Conditions: fluorescent protein binding, 635 nm, higher = more signal, called active from +8 up or from −8 down.
The next assay has as its system XIP peptide (Xip251-270). The assay is described as follows: small-molecule binders of XIP peptide, primary screen, biochemical, small-molecule microarray, fluorescence 635/667 nm, 0.5 µg/mL protein (AID 1183). The settings on record: small-molecule microarray binding, fluorescence 635 nm; higher = more signal.
Assay [12] is described as follows: Plasmodium falciparum growth inhibition, primary screen, strain 3D7, DAPI fluorescence, 100 nL (AID 1184).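 Also: parasites grown inside human red blood cells in medium with human serum.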 Conditions: P. falciparum 3D7 growth, 3 d, higher = more signal.
Assay [13] has as its target Homeobox protein Hox-A13 (Mus musculus) (UniProt Q62424). The assay can be described thus: inhibitors of HoxA13-DNA binding, primary screen, biochemical, fluorescence polarization, labeled oligonucleotide (AID 1185). Conditions: 15 min, higher = more signal, called active from +8 up or from −8 down. (Fluorescence polarisation rises when a labelled molecule tumbles more slowly, as on binding a larger partner.)

Assay [14] is described as follows: inhibitors of hydroxyurea-induced Chk1 phosphorylation, primary screen, imaging, HeLa, phospho-Chk1 antibody, percent positive cells (AID 1186). The settings on record: hydroxyurea-induced phospho-Chk1 immunofluorescence imaging, higher = more signal.
Assay [15] can be described thus: inhibitors of hydroxyurea-induced Chk1 phosphorylation, primary screen, imaging, HeLa, phospho-Chk1 nuclear intensity (AID 1187). Conditions: hydroxyurea-induced phospho-Chk1 immunofluorescence imaging, higher = more signal.

Homeobox protein Hox-A13 (Mus musculus), sequence (Q62424 whole entry, looked up): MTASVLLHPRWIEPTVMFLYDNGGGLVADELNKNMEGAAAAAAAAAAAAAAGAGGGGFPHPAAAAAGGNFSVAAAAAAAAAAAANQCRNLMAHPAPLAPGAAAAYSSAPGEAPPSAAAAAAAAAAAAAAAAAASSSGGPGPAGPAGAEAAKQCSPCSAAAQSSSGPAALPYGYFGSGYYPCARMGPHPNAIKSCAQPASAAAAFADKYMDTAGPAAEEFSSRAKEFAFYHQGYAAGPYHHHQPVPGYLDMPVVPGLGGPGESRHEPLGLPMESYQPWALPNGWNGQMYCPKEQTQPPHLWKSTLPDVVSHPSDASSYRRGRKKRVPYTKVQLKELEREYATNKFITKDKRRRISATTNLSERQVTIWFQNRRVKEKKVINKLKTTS
E3 ubiquitin-protein ligase XIAP (Homo sapiens), sequence (P98170 whole entry, looked up): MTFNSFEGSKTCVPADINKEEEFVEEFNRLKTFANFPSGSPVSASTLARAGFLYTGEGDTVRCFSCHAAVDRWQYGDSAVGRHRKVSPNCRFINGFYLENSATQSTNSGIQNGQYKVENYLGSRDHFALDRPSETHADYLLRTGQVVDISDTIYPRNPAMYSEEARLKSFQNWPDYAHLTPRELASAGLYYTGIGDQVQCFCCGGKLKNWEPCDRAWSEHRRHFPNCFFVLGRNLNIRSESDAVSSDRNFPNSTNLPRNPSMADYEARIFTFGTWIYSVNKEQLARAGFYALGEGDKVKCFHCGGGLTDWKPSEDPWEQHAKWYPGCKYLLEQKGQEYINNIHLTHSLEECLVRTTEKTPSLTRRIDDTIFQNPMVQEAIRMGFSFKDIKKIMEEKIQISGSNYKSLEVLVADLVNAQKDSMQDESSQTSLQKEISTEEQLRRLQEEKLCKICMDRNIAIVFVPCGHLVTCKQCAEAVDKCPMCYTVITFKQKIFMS

As for `COc1ccc([Si](C)(C)[C@@H]2[C@@H](CCO)O[C@]3(C(=O)N(Cc4ccc(N5C(=O)c6ccccc6Oc6ccccc65)cc4)c4ccccc43)[C@H]2C)cc1`, the z-score in [1] was 0.0213; in assay [2], 2.15 (inactive); in [3], -0.848 (inactive); in assay [5], 2.88 (inactive); in assay [6], 4.38 (inactive); in assay [7], 0.365 (inactive). Further, the z-score in assay [8] was -0.275 (inactive); in assay [9], -3.07; in assay [12] it was -2.77; in [13], -1.06 (inactive); in [14], -0.42 (inactive); in assay [15], -0.394 (inactive). Moreover, the composite z-score is -0.343 (inactive) in assay [4], -0.203 in assay [10], 0.89 (inactive) in [11] and 0.294 in the assay with XIP peptide (Xip251-270).
As to `COC(=O)[C@]1(Cc2ccccc2CN=[N+]=[N-])N=C(c2ccc(OCCCO)cc2)O[C@@H]1c1ccccc1`, the z-score in assay [1] was -2.08; in assay [2] it was 1.42 (inactive); in assay [3], -4.5 (inactive); in assay [5], 0.948 (inactive); in [6], 3.06 (inactive); in assay [7] it was 0.286 (inactive). Besides, the z-score is -0.865 (inactive) in assay [8]; -5.26 in [9]; -2.17 in assay [12]; -4.62 (inactive) in assay [13]; -0.346 (inactive) in assay [14]; -0.91 (inactive) in assay [15]. Besides, the composite z-score was 2.51 (inactive) in assay [4], -0.184 in [10], 0.0835 (inactive) in assay [11] and 0.534 in the assay on XIP peptide (Xip251-270).
`CC(C)NC(=O)[C@@H]1c2ccccc2C(=O)N(Cc2cc(C(F)(F)F)cc(C(F)(F)F)c2)[C@H]1c1ccc(CO)cc1`: the z-score in [1] was 0.447; in [2] it was -0.168 (inactive); in [3] it was -0.0526 (inactive); in [5] it was 0.733 (inactive); in assay [6], 0.0633 (inactive); in [7] it was 1.17 (inactive). In addition, the z-score in assay [8] is 0.393 (inactive); in assay [9], 0.25; in assay [12], -0.337; in [13] it was -3.9 (inactive); in assay [14], 0.349 (inactive); in [15], 0.622 (inactive). For the same compound, the composite z-score is 0.357 (inactive) in assay [4], -0.0141 in assay [10], 1.14 (inactive) in assay [11] and 0.55 with XIP peptide (Xip251-270).
For the compound `N#Cc1ccc(NN2C(C(O)c3ccco3)C=CC3C(=O)N(c4ccccc4)C(=O)C32)cc1` (centres undefined), the z-score is -0.674 in assay [1]; -0.36 (inactive) in assay [2]; -0.512 (inactive) in assay [3]; 1.07 (inactive) in [5]; 0.293 (inactive) in assay [6]; -2.14 (inactive) in assay [7]. In addition, the z-score is -2.13 (inactive) in [8]; -0.607 in assay [9]; 1.1 in [12]; -1.96 (inactive) in assay [13]; -0.124 (inactive) in [14]; -0.228 (inactive) in assay [15]. Also, the composite z-score is 0.0512 (inactive) in assay [4], 0.0794 in [10], -0.323 (inactive) in assay [11] and 0.347 in the assay with XIP peptide (Xip251-270).
As for `COCCCNC(=O)[C@@H]1c2ccccc2C(=O)N(Cc2cc(F)cc(C(F)(F)F)c2)[C@H]1c1ccc(CO)cc1`, the z-score is -0.434 in assay [1]; -0.336 (inactive) in assay [2]; -0.522 (inactive) in [3]; 0.36 (inactive) in assay [5]; -0.955 (inactive) in [6]; -0.109 (inactive) in assay [7]. The z-score in [8] is -0.0475 (inactive); in assay [9], -0.197; in [12], -0.288; in [13], -2.79 (inactive); in assay [14] it was 0.0176 (inactive); in assay [15], -0.299 (inactive). The composite z-score in [4] is -1.13 (inactive); in [10], -0.309; in [11] it was -0.0408 (inactive); in the assay with XIP peptide (Xip251-270), -0.0784.
On to `C[C@H]1ON(c2ccccc2)[C@@H](c2ccccc2)[C@@H]1C(=O)N1C(=O)OC[C@@H]1c1ccccc1`, for which the z-score in [1] is 0.565; in assay [2], 0.551 (inactive); in assay [3], 0.715 (inactive); in assay [5], -0.189 (inactive); in assay [6], 1.5 (inactive); in assay [7], 0.259 (inactive). For the same compound, the z-score in [8] is -0.0075 (inactive); in assay [9], 0.942; in assay [12] it was -0.968; in assay [13] it was -2.12 (inactive); in assay [14], -0.134 (inactive); in [15], -0.154 (inactive). In addition, the composite z-score in assay [4] was -0.199 (inactive); in [10] it was -0.123; in [11], -0.222 (inactive); with XIP peptide (Xip251-270), 0.195.
For the compound `CCN(CC)c1ccc(N2CC=CC34O[C@@H]5/C=C\CCCOC(=O)C5[C@H]3C(=O)N(CCCCCCO)[C@@H]4C2=O)cc1` (some centres undefined), the z-score is -0.574 in assay [1]; -1.14 (inactive) in assay [2]; 0.93 (inactive) in assay [3]; -0.869 (inactive) in assay [5]; -1.78 (inactive) in assay [6]; 0.318 (inactive) in [7]. Also, the z-score was 0.901 (inactive) in assay [8]; 0.79 in assay [9]; -0.789 in assay [12]; -5.09 (inactive) in assay [13]; -0.0771 (inactive) in assay [14]; 1.02 (inactive) in assay [15]. For the same compound, the composite z-score in assay [4] was -2.09 (inactive); in [10], -0.083; in assay [11], 1.51 (inactive); in the assay on XIP peptide (Xip251-270) it was 0.897.
In the case of `COC(=O)[C@H]1N=C(c2ccc(OCCCO)cc2)O[C@H]1c1ccccc1CN=[N+]=[N-]`, the z-score in assay [1] was 1.55; in assay [2], -0.785 (inactive); in [3], 0.236 (inactive); in assay [5], -0.043 (inactive); in assay [6], 1.29 (inactive); in assay [7] it was 0.535 (inactive). The z-score in assay [8] is -0.0456 (inactive); in [9] it was 1.32; in [12], -1.79; in [13], -1.53 (inactive); in [14] it was 0.0721 (inactive); in assay [15] it was 0.328 (inactive). The composite z-score was 0.982 (inactive) in assay [4], 0.331 in [10], 0.262 (inactive) in [11] and 0.62 in the assay with XIP peptide (Xip251-270).
For `COc1cc2c(cc1OC)CN(C(=O)[C@@H]1[C@H]3C(=O)O[C@H](c4ccccc4)[C@H](c4ccccc4)N3[C@H](c3ccc(OCCO)cc3)[C@@]13C(=O)Nc1ccc(C#CCCO)cc13)CC2`, the z-score in assay [1] is -0.0794; in assay [2], 0.66 (inactive); in assay [3], 0.113 (inactive); in assay [5], 2.75 (inactive); in [6], 1.45 (inactive); in [7] it was 0.592 (inactive). Further, the z-score in assay [8] is -0.13 (inactive); in [9] it was 0.768; in [12], -2.12; in [13], 3.49 (inactive); in assay [14] it was 0.0699 (inactive); in [15], 0.595 (inactive). Besides, the composite z-score in [4] was 1.66 (inactive); in [10] it was -0.113; in assay [11], 1.17 (inactive); with XIP peptide (Xip251-270), 0.75.
